The full list was thinned out, with hits kept by preference.
HT1080-NT tox: kills 2HG-producing HT-1080-NT fibrosarcoma cells; HT-1080-NT fibrosarcoma viability, CellTiter-Glo ATP luminescence, 48 h; Potency, µM (titrated, usually from 46.1 µM), without a hit: at the top dose activity, negative = less viability, most hits filed as cytotoxic; 360,000 compounds, 1.6% hits;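 further: NT is the 2HG producing partner of a matched IDH1 knockdown line; potency means the concentration at half of the fitted maximal effect; 0% = DMSO-treated cells and -100% = media-only wells without cells; nearly all actives have a fitted effect of over 55% in size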
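HT-1080-NT; 750 cells/well; 5% FBS RPMI; 48 h compound, 37 degrees C; CellTiter-Glo luminescence; curve fitting and curve-class assignment.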
HT1080 IDH1KD tx: toxicity to HT-1080 IDH1 knockdown cells (counter line); 360,000 compounds, 2% hits; AID 686971; HT-1080 IDH1 knockdown viability, ATP luminescence, 48 h; Potency, µM (highest dose often 46.1 µM), for inactives: at the top dose activity, negative = toxicity, actives largely listed as cytotoxic;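 further: potency means the concentration at half of the fitted maximal effect; 0% = DMSO wells and -100% = cell-free medium wells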
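Viability of IDH1-knockdown HT-1080 fibrosarcoma cells was assessed by CellTiter-Glo after 48 h at 37 °C with titrated compound; concentration-effect curves were classified by fit quality and response size.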
IL1B secr inh: blocks inflammasome-driven IL-1 beta release; activity change, % at 57.5 µM; THP-1 LPS/ATP IL-1B secretion, AlphaLISA, 16 h; hits give low values; 360,000 compounds, 4.7% hits; in the data active means activity change below about -50%; inconclusive means mostly about -30% to -49%
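THP-1 cells pretreated 1 hr with compounds (up to 57.5 uM final), then stimulated with LPS (250 ng/mL final) plus ATP (1.25 mM final); secreted IL-1B measured by AlphaLISA after 16 hr, decreased signal indicating inhibition.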
12-LOX inh: inhibitors of human 12S-lipoxygenase ALOX12. 580,000 compounds, 1.1% hits. P18054. Potency, µM (highest dose often 108 µM), for inactives: at the top dose activity change, negative = inhibition, hits mostly inhibitors. purified 12hLO, xylenol orange hydroperoxide absorbance; further: potency means the concentration at half of the fitted maximal effect
Target sequence (P18054 whole entry, looked up): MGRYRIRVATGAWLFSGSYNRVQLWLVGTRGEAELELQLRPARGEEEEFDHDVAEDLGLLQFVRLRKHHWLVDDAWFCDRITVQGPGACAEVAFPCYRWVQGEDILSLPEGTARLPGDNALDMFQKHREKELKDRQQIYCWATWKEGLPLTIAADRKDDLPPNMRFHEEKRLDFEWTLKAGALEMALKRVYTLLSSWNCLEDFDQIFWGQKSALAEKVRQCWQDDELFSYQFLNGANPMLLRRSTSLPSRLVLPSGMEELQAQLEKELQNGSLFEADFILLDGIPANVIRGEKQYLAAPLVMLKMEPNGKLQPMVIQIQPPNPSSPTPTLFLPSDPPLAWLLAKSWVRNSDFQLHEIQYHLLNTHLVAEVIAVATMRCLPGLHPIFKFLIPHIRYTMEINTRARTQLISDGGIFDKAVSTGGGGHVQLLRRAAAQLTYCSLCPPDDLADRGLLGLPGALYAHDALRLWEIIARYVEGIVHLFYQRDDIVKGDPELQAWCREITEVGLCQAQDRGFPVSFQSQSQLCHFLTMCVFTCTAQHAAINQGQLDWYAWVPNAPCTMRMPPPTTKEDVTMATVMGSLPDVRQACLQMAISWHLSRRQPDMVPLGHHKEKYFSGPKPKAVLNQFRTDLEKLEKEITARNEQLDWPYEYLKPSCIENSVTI
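Hydroperoxide product was detected by ferrous iron/xylenol orange as the 573 to 405 nm absorbance ratio. Arachidonic acid at 40 uM (final) was turned over for 30 min at room temperature by 150 nM human 12hLO, pH 7.0 Hepes buffer, after 15 min compound preincubation.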
TDP1 cell CPT: DT40-hTDP1 cell growth loss with CPT; Potency, µM (doses to about 46.2 µM), inactives show at the highest dose activity change, negative = growth inhibition, actives largely listed as inhibitors; 420,000 compounds, 12% hits; chicken DT40 Tdp1-/-;hTDP1 cells + 20 nM CPT, ATP luminescence, 48 h; further: potency means the concentration at half of the fitted maximal effect; nearly all actives have a fitted effect of over 55% in size
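Cell growth measured by CellTiter-Glo luminescence after a minimum 48 h, 37 C compound exposure with 20 nM CPT in Tdp1-knockout DT40 cells stably expressing hTDP1, seeded 400/well; qHTS titration format.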
TDP1 cell noCPT: qHTS for Inhibitors of human tyrosyl-DNA phosphodiesterase 1 (TDP1): qHTS in cells in absence of CPT; DT40 Tdp1-/- hTDP1 cells, no CPT, ATP luminescence, 48 h; Potency, µM (doses to about 46.2 µM), for inactives: at the highest dose activity change, negative = growth inhibition, hits mostly inhibitors; 420,000 compounds, 15% hits; AID 686978, 2013; further: potency means the concentration at half of the fitted maximal effect; nearly all actives have a fitted effect of over 55% in size
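No-CPT arm: Tdp1-/-;hTDP1 DT40 cells (400/well) plus compounds, incubated ≥48 hr at 37 °C. Readout CellTiter-Glo luminescence.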
* marks the source's active call; other numbers are inactive results; ? = inconclusive; · = no result given; [ ] = dose if it differs, or a comment. Unless noted, the call rests on the fitted dose curve; in most records, active means well fitted curve in the direction sought with a large enough effect; inconclusive means small, poorly fitted or top-dose-only effect, or another doubt; inactive means no such curve, though single readings can be large; an effect the other way counts as inactive or inconclusive. Unless noted, on the % scale 0 is the no-effect control and ±100 the full control effect.

SMILES	HT1080-NT tox	HT1080 IDH1KD tx	IL1B secr inh	12-LOX inh	TDP1 cell CPT	TDP1 cell noCPT
COc1ccc(-c2ccc(C#N)c(SCC(=O)Nc3sc4c(c3C#N)CCC4)n2)cc1OC	2%	6%	-5	0%	23µM*	15µM*
CCN(CC)c1ccc(C(=O)N2CCC(c3ccncc3)CC2)cc1	·	·	·	-2%	21µM*	3.3µM*
CCCCS(=O)(=O)N[C@H]1CN(Cc2c(C)noc2C)C[C@@H]1C(C)C	·	·	·	45%	·	·
S=c1[nH]nc(-c2ccccn2)n1/N=C/c1ccc(Cl)cc1	17%	3%	9	28µM*	1%	-15%
Cc1ccc(N(C(=O)Cn2nnc(-c3cccs3)n2)C(C(=O)NC2CCCC2)c2ccncc2)cc1 (stereo unspecified)	11%	0%	19	0%	23µM*	21µM*
CCn1c(N2CCN(C(=O)C34CC5CC(CC(C5)C3)C4)CC2)nc2ccccc21	?	?	?	·	29µM*	26µM*
CN(CC(=O)Nc1cccc(F)c1)C(=O)C1CC(=O)N(Cc2ccco2)C1 (stereo unspecified)	2%	9%	16	10%	-1%	-19%
O=C(COc1ccc(Cl)cc1Cl)NC1CC1	7%	-1%	-1	0%	?	?
Cc1cc(C)c2ccc3nc(C)c(C)c3c2[nH]1	·	·	·	-9%	·	·
Cc1ccc(CNS(=O)(=O)c2ccc3c(c2)NC(=O)C(C)CS3)cc1 (stereo unspecified)	·	·	·	10%	·	·
CCCCc1ccc(NC(=O)N2CCN(c3cc(C)nc4ccccc34)CC2)c(C)c1	?	-28%	-67*	·	?	?
Cc1nsc(NC(=O)NCc2ccccc2OC(F)(F)F)n1	·	·	·	16%	·	·
O=C(NCCc1noc(-c2ccncc2)n1)C1CC(=O)N(c2ccc(F)c(Cl)c2)C1 (stereo unspecified)	·	·	·	-25%	·	·
Cn1ccc(C(=O)N2CC3ON=C(C(=O)N4CCN(c5ncccn5)CC4)C3C2)n1 (stereo unspecified)	·	·	·	15%[6.33 µM]	·	·
Cc1ccc(C(OCC(O)CNC(CO)C(O)c2ccc([N+](=O)[O-])cc2)c2ccccc2)cc1 (stereo unspecified)	21µM*	?	-84*	?	?	15µM*
C=C1CC(COc2cc(=O)oc3ccccc23)(c2ccccc2)OC1=O (stereo unspecified)	16µM*	5.2µM*	-117*	2%	1.2µM*	1.6µM*
COc1cc(NC(=O)c2cccc3c2C(=O)N(C2CCCCC2)C3)cc(OC)c1OC	-12%	?	-60*	42%	23µM*	7.3µM*
Cn1cccc1CNC(=O)Cn1nc2c(cc1=O)CCCC2	·	·	·	-5%	·	·
CC(C)NC(=O)C1COC2(CCN(C(=O)c3cccc([N+](=O)[O-])c3)CC2)N1C(=O)c1ccccc1 (stereo unspecified)	·	·	·	-8%	·	·
Cc1cc(Cl)ccc1OCC(=O)NC1CCCC1	?	-10%	-85*	2%[57.4 µM]	12µM*	13µM*
Cc1ccccc1C(=O)N1CCC[C@@H]1C(=O)N1CCC[C@H]1C(=O)NCc1ccncc1	1%	7%	30	-22%	-3%	-18%
CCOC(=O)C1CCN(Cc2ccc(C(=O)OC)cc2)CC1	14%	25%	-10	?	-5%	-4%
COc1ccc(Nc2ccccc2NC(=O)c2ccc3c(c2)NC(=O)CCS3)cc1	·	·	·	0%	·	·
O=C(Nc1ccc(Oc2ccc(NC(=O)Nc3ccccc3Cl)cc2)cc1)Nc1ccccc1Cl	-1%	-17%	-8	23%	18µM*	21µM*
Cc1onc(-c2ccccc2)c1C(=O)NN=Cc1cc(Cl)cc(Cl)c1O	·	·	·	13µM*	·	·
SMILES	HT1080-NT tox	HT1080 IDH1KD tx	IL1B secr inh	12-LOX inh	TDP1 cell CPT	TDP1 cell noCPT
O=C(Nc1ccc(Cl)c(Cl)c1)c1cc2n(n1)CC(c1ccc(Cl)cc1)OC2 (stereo unspecified)	·	·	·	-6%	·	·
CCn1ccc(C(=O)N2CCCC(c3noc(COc4ccccc4)n3)C2)n1 (stereo unspecified)	·	·	·	15%	·	·
O=C(Nc1ccc(S(=O)(=O)NCc2cccnc2)cc1)c1ccccc1Cl	1%	-9%	2	-6%	13µM*	10µM*
Clc1cc(NCC2CCCCC2)n2nccc2n1	·	·	·	46%[176 µM]	·	·
CCOC(=O)c1c(C)[nH]c(C(=O)OCC(=O)N(CC(C)C)c2c(N)n(Cc3ccccc3)c(=O)[nH]c2=O)c1C	-4%	-2%	-7	-27%	?	?
COc1ccc(NC(=S)Nc2cc(C)[nH]n2)cc1Cl	21%	7%	?	?	?	18µM*
CCS(=O)(=O)c1ccccc1C(=O)Nc1ccc(-c2nc3ccccc3s2)cc1	·	·	·	-25%	?	15µM*
COc1ccccc1C(=O)NC(=O)Nc1ccc(-n2nc(C(F)(F)F)cc2C(F)(F)F)cc1	·	·	·	?	?	15µM*
CCCCCN1C2=NCCN2c2ccccc21	-15%	-1%	-2	-11%	29µM*	16µM*
O=[N+]([O-])c1ccc(O)c(/C=N/Nc2nn[nH]n2)c1	-1%	-8%	27	0%	-23%	2%
Cc1ccc(S(=O)(=O)CCC(=O)Nc2nccs2)cc1	2%	-2%	7	17%	-10%	?
CC1(C)CC(=O)C2=C(C1)NC(Nc1nc3ccccc3o1)=NC21CCCC1	11%	12%	64	0%	?	-26%
